The text below walks through data of PubChem BioAssay.

Assay [1] can be described thus: binders of probe aFSTL3 on microarray, primary screen, stem cell growth factor project, biochemical, small-molecule microarray, fluorescence 635/667 (AID 1064).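 Note: measures binding of the biotinylated anti-FSTL3 antibody to printed compounds.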 As to conditions: higher = more signal.
Assay [2] is described as follows: binders from COS7 lysate, DM2A8 probe, primary screen, torsin A project, cell lysate, small-molecule microarray, fluorescence 635/667 (AID 1065). As to conditions: higher = more signal, COS7 lysate expressing mutant human TOR1A.
Assay [3] is described as follows: binders of probe aFGF2 on microarray, primary screen, stem cell growth factor project, biochemical, small-molecule microarray, fluorescence 635/667 (AID 1067).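 Note: measures binding of biotinylated aFGF2 protein to printed compounds on slides; z-score merges feature fluorescence and signal-to-noise across triplicate slides.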 The conditions noted are these: higher = more signal.
A short description of assay [4]: binders of probe aFGF10 on microarray, primary screen, stem cell growth factor project, biochemical, small-molecule microarray, fluorescence 635/667 (AID 1071).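 Note: score merges 667 nm spot intensity and signal to noise from triplicate slides.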 The conditions noted are these: higher = more signal.
Assay [5] deals with Neurogenic locus notch homolog protein 2 (Homo sapiens) (UniProt Q04721). The assay can be described thus: Notch2 binders on small-molecule microarrays, primary screen, biochemical, small-molecule microarray, 635 nm fluorescence, stem cell growth factors (AID 1073). As to conditions: Notch2 binding, higher = more signal.
Assay [6] concerns the target Pro-neuregulin-1, membrane-bound isoform (Homo sapiens) (UniProt Q02297). Nature of the assay: NRG1 binders on small-molecule microarrays, primary screen, psychiatric disease protein project, biochemical, small-molecule microarray, fluorescence 635/667 (AID 1075).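 Note: score combines 667 nm spot fluorescence with signal to noise.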 The conditions noted are these: NRG1 binding, 635 nm fluorescence, higher = more signal.
Assay [7] concerns Neuregulin-1 EGF-like domain. Nature of the assay: binders of neuregulin-1 EGF-like domain, primary screen, biochemical, small-molecule microarray, 635 nm fluorescence (AID 1081).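 Note: binding of the protein to compounds printed on small-molecule microarray slides.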 As to conditions: small-molecule microarray binding, higher = more signal.
The nature of assay [8]: FRG1 promoter luciferase signal modulators, primary screen, FRG1 inhibition for FSHD, cell-based, C2C12 myotubes, firefly/Renilla luciferase, luminescence (AID 1084). The conditions noted are these: higher = more signal, called active from +8 up or from −8 down.
The nature of assay [9]: binders of probe aFST on microarray, primary screen, stem cell growth factor project, biochemical, small-molecule microarray, fluorescence 635/667 (AID 1086).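 Note: score merges 667 nm fluorescence with signal-to-noise of each printed compound spot.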 As to conditions: higher = more signal.
Assay [10] can be described thus: binders of probe aHhip on microarray, primary screen, stem cell growth factor project, biochemical, small-molecule microarray, fluorescence 635/667 (AID 1087).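 Note: score merges spot fluorescence at 667nm with spot signal to noise ratio.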 The conditions noted are these: higher = more signal.
The subject of assay [11] is PRMT1 (protein arginine N-methyltransferase 1). The assay can be described thus: PRMT1 binders on small-molecule microarrays, primary screen, biochemical, small-molecule microarray, 635 nm fluorescence (AID 1088).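 Note: binding of Prmt1 protein to compounds spotted on small-molecule microarray slides.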 The conditions noted are these: small-molecule microarray binding, higher = more signal.
Assay [12] is described as follows: yeast growth modulation, basal conditions, primary screen, YJM789 clinical isolate, OD600, 24 h (AID 1089).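 Note: growth of clinical yeast isolate S. cerevisiae YJM 789 seeded 1000 cells per well; test concentration not given here.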 The conditions noted are these: S. cerevisiae YJM789 growth, higher = more signal, called active from +8 up or from −8 down.
Assay [13] can be described thus: fission yeast growth modulation, primary screen, strain 972, OD600, 24 h, no modulator (AID 1090).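 Note: basal condition with compound alone and no growth modifier present; test concentration not given here.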 The conditions noted are these: S. pombe 972 growth, higher = more signal, called active from +8 up or from −8 down.
Assay [14] can be described thus: S. cerevisiae growth modulation with rapamycin, primary screen, strain BY4716, OD600, 96 h (AID 1091). Note: test concentration not given here. As to conditions: higher = more signal, called active from +8 up or from −8 down.
Assay [15] has as its target Torsin-1A-interacting protein 2 (Homo sapiens) (UniProt Q8NFQ8). Nature of the assay: LULL1 binders on small-molecule microarray, primary screen, cell lysate, human LULL1 lysate, 635/667 nm fluorescence (AID 1092).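 Note: score merges per-feature 667 nm fluorescence with signal-to-noise.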 As to conditions: hLULL1 lysate binding, 635 nm fluorescence, higher = more signal.
Assay [16] can be described thus: E. coli growth modulation, two-sided OD650, primary screen, E. coli filamentation project, strain DRC41, 24 h (AID 1093).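 Note: MC1000 strain lacking acrAB efflux and sulA so SOS filamentation is blocked; test concentration not given here.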 As to conditions: OD650, 24 h, higher = more signal, called active from +8 up or from −8 down.
Assay [17] can be described thus: small-molecule microarray binders of probe aLefty2, primary screen, biochemical, biotinylated probe, 635/667 nm fluorescence (AID 1094).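 Note: score merges spot fluorescence near 667 nm with spot signal-to-noise ratio.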 As to conditions: higher = more signal.
Assay [18] deals with Noggin (protein binding on small-molecule microarray). Nature of the assay: Noggin binders on small-molecule microarray, primary screen, biochemical, 635/667 nm fluorescence (AID 1095).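 Note: score merges 667 nm feature fluorescence with signal to noise over triplicate slides.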 The conditions noted are these: 635 nm fluorescence, higher = more signal.
Assay [19] has as its target Neurogenic locus notch homolog protein 3 (Homo sapiens) (UniProt Q9UM47). The assay can be described thus: NOTCH3 binders on small-molecule microarray, primary screen, biochemical, 635/667 nm fluorescence (AID 1096). The conditions noted are these: NOTCH3 binding, 635 nm fluorescence, higher = more signal.
A short description of assay [20]: small-molecule microarray binders of probe aEGFR, primary screen, biochemical, biotinylated probe, 635/667 nm fluorescence (AID 1097).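 Note: probe is a biotinylated anti-EGFR antibody binding compounds printed on slides; score combines fluorescence near 667 nm and signal to noise of each spot.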 As to conditions: higher = more signal.

Activity calls are given as the source filed them.

Chain of Neurogenic locus notch homolog protein 2 (Homo sapiens) (Q04721 whole entry, looked up, canonical isoform): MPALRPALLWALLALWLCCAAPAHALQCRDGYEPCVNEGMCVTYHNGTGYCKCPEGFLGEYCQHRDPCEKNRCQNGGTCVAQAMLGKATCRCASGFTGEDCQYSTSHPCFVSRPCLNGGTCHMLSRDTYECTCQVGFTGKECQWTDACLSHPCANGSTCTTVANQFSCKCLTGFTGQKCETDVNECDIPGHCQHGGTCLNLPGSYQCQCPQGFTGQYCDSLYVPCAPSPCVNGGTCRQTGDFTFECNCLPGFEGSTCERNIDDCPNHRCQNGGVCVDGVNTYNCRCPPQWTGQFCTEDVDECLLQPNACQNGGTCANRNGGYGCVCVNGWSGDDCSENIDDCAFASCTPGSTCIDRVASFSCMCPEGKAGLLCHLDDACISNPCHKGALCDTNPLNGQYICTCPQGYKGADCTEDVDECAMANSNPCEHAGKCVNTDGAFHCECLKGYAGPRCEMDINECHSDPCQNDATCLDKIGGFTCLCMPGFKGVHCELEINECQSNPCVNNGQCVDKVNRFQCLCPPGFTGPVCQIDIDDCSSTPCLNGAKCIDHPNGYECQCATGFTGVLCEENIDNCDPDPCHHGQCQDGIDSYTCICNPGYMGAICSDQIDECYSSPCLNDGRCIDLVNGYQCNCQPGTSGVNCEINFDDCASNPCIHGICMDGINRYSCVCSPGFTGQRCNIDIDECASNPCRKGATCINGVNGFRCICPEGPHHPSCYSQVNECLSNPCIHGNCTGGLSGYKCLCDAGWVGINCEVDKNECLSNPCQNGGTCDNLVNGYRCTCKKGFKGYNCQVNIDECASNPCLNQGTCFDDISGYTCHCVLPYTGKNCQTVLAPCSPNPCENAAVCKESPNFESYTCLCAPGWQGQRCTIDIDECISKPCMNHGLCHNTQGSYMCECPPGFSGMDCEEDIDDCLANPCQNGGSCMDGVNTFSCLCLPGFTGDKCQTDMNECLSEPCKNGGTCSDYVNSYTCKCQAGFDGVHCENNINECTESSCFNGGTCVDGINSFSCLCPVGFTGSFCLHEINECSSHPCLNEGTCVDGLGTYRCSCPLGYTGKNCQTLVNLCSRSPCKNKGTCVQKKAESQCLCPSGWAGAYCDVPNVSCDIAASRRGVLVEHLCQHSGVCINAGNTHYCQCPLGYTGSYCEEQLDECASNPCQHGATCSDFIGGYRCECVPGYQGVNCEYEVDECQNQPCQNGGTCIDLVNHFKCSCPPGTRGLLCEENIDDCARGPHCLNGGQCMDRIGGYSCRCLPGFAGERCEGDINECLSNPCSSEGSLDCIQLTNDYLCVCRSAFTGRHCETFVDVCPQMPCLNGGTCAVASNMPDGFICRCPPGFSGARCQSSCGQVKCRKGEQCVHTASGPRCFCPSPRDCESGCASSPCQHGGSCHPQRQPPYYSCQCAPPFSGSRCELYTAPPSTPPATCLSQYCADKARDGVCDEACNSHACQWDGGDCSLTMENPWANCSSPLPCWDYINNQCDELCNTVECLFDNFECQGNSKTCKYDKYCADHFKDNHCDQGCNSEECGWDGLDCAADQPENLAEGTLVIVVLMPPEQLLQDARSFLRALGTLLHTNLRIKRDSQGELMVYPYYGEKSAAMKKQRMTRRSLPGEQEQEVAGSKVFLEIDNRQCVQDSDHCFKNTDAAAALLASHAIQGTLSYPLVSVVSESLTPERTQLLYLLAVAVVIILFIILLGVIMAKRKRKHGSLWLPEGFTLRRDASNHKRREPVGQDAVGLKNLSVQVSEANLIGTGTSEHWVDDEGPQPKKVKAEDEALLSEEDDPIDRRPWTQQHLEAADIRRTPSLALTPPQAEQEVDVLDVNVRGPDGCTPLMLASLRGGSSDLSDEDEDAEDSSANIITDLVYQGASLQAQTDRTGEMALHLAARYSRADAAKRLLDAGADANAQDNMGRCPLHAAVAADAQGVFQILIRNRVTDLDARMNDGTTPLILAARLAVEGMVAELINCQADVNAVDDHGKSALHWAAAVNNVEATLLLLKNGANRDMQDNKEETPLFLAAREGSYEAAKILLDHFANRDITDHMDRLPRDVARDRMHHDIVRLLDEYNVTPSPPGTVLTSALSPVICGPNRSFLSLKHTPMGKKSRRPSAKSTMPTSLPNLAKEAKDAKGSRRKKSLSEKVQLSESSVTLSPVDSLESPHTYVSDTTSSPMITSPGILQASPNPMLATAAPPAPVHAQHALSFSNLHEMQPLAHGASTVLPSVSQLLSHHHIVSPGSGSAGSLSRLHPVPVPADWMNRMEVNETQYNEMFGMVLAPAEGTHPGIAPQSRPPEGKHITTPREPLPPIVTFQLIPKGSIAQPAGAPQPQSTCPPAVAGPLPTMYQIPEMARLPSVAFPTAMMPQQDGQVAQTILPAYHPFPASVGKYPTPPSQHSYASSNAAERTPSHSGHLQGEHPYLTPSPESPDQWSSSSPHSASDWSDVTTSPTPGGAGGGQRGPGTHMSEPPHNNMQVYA
Chain of Neurogenic locus notch homolog protein 3 (Homo sapiens) (Q9UM47 whole entry, looked up): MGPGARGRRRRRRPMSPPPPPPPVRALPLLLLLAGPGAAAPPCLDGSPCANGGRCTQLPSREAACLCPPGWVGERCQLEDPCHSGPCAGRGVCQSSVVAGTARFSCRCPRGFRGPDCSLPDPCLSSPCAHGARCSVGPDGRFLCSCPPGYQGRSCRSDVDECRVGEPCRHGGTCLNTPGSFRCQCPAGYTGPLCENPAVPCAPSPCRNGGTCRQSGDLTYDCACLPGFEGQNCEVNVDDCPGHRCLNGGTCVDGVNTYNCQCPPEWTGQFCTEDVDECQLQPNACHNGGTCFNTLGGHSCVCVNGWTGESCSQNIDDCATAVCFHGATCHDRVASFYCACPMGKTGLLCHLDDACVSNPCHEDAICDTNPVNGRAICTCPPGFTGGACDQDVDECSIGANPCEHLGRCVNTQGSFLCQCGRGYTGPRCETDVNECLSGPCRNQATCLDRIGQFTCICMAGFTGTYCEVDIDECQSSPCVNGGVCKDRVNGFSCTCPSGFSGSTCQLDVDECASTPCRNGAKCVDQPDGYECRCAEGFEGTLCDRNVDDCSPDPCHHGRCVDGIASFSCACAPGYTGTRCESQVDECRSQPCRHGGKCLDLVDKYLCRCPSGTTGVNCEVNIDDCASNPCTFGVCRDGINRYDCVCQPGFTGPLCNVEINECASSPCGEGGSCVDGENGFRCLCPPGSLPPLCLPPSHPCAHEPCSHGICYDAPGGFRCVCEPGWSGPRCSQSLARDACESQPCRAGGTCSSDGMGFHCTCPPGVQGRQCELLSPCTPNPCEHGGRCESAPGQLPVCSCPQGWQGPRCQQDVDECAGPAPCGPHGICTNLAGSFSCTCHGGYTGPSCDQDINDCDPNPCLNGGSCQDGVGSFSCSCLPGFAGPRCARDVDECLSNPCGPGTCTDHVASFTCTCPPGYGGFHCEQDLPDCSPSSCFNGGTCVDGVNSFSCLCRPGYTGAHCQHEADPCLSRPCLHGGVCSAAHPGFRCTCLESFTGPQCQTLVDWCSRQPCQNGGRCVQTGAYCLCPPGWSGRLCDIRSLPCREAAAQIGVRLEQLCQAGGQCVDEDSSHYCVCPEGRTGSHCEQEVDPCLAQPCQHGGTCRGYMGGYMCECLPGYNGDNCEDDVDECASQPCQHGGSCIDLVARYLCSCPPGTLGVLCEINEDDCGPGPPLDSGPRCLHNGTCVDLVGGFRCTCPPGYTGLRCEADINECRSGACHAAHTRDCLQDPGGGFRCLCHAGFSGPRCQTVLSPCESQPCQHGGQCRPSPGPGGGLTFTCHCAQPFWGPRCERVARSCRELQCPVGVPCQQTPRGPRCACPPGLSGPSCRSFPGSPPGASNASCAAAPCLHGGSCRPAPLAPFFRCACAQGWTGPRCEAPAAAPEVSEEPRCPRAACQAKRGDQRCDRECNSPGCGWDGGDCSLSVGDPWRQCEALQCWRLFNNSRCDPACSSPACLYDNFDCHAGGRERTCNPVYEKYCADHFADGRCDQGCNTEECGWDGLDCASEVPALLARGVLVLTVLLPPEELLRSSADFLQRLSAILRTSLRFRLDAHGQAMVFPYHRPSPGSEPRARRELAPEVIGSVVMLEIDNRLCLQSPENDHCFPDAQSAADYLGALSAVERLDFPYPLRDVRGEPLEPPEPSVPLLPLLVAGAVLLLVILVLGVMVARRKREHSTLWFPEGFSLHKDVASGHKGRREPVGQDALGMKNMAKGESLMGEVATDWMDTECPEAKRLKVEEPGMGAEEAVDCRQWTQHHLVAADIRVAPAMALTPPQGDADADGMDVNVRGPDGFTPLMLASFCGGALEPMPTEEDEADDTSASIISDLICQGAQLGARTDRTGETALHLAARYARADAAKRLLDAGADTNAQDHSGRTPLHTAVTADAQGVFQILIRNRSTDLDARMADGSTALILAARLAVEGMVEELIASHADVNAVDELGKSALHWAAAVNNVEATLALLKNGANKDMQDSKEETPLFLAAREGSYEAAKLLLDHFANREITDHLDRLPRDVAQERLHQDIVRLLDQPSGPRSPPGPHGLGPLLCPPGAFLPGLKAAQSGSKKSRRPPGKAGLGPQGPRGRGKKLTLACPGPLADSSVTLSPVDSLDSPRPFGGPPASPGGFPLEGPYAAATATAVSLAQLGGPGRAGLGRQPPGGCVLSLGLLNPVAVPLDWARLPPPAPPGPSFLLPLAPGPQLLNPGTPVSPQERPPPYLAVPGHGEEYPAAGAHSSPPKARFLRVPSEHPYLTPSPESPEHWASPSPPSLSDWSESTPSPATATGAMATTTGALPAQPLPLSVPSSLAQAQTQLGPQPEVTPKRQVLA

Turning to `COc1ccc([Si](C)(C)[C@@H]2[C@@H](CC(=O)N(CCO)Cc3ccccc3)O[C@]3(C(=O)N(Cc4ccc(N5CCOC5=O)cc4)c4ccccc43)[C@H]2C)cc1`, the composite z-score was 0.149 in assay [1]; 0.181 in [2]; -0.093 in assay [3]; 0.222 in assay [4]; 0.294 in assay [5]; 0.567 in [6]. In addition, the composite z-score in assay [7] is 1.1; in [9], 0.389; in assay [10], 0.113; in assay [11], 1.44; in [15], 2.13; in assay [17], -0.0887. The composite z-score in assay [18] is 0.806; in assay [19] it was 0.643; in assay [20], -0.0343. Besides, the z-score in assay [8] is -0.153 (inactive); in assay [12], -0.677 (inactive); in [13], 0.303 (inactive); in assay [14], 2.92 (inactive); in assay [16], -0.249 (inactive).

As to `COC(=O)[C@@]1(Cc2ccc(OC)cc2)[C@H]2c3cc(C(=O)N(C)C)n(Cc4cc(C)n(C)n4)c3C[C@H]2CN1C(=O)c1ccccc1`, the composite z-score in assay [1] is 0.223; in assay [2], 0.221; in assay [3], 0.468; in [4] it was 1.26; in assay [5], 1.33; in [6], 1.92. Besides, the composite z-score in assay [7] came out at 1.31; in [9], 0.732; in assay [10], 0.309; in assay [11], 0.847; in [15], 3.99; in assay [17], 0.14. Besides, the composite z-score in [18] turned out to be 0.119; in assay [19] it was 0.598; in assay [20], 0.0423. The z-score in assay [8] was 2 (inactive); in [12], 0.296 (inactive); in [13], 0.134 (inactive); in assay [14], 0.562 (inactive); in assay [16], -1.13 (inactive).

As to `C=CCC(OC(C)=O)[C@@H]1[C@@H](N(Cc2ccc(-c3ccccc3)cc2)C(=O)Cc2ccc(OC)cc2)c2cc(OCCCO)ccc2N1C(=O)c1ccc(-c2ccccc2)cc1` (stereo not given in full), the composite z-score in assay [1] is -0.0141; in assay [2], 0.253; in assay [3], -0.0158; in [4], -0.0965; in assay [5] it was -0.137; in assay [6], 0.275. In addition, the composite z-score in assay [7] is 0.0056; in assay [9] it was 0.0321; in assay [10], 0.259; in assay [11], -0.0413; in assay [15], 0.182; in assay [17] it was 0.152. The composite z-score in [18] is -0.0829; in [19] it was -0.255; in [20], -0.0488. Also, the z-score was -1.24 (inactive) in assay [8]; -0.445 (inactive) in assay [12]; -0.512 (inactive) in assay [13]; -0.542 (inactive) in assay [14]; 1.23 (inactive) in [16].

As to `O=C1O[C@@H](c2ccccc2)[C@@H](c2ccccc2)N2[C@@H](c3ccc(O)cc3)[C@]3(C(=O)Nc4ccc(C#CC5=CCCCC5)cc43)[C@@H](C(=O)Nc3nc4ccccc4s3)[C@H]12`, the composite z-score in [1] is -0.371; in assay [2], 0.449; in assay [3] it was -0.0455; in assay [4], 1.27; in [5] it was 1.5; in assay [6], 1.34. The composite z-score was 1.18 in [7]; 0.647 in [9]; -0.171 in [10]; 1.54 in [11]; 2.86 in assay [15]; 0.455 in [17]. For the same compound, the composite z-score is 1.04 in assay [18], 1.04 in assay [19] and 0.127 in [20]. Moreover, the z-score in assay [8] is -0.453 (inactive); in assay [12], 0.424 (inactive); in assay [13], 0.015 (inactive); in assay [14], 0.606 (inactive); in assay [16] it was 0.481 (inactive).

As for `Cc1ccc(S[C@]2(C(=O)O)CC(=O)N(C3CCCCC3)[C@@H]2c2ccc(CO)cc2)cc1`, the composite z-score in assay [1] is -0.27; in assay [2], 0.333; in [3], -0.0943; in assay [4] it was -0.315; in [5], 0.555; in [6], 1.36. Besides, the composite z-score in assay [7] is 0.962; in assay [9], 0.157; in [10], 0.0496; in [11], 1.42; in assay [15], 2.82; in [17], -0.132. The composite z-score is 0.243 in assay [18], 0.233 in assay [19] and 0.0346 in [20]. Moreover, the z-score in assay [8] was -1.02 (inactive); in [12], 0.316 (inactive); in [13], 0.222 (inactive); in assay [14], 9.82 (active); in [16], 0.999 (inactive).
